Reference: PubChem BioAssay
“And” between values parts separate entries of the source, which are not always exact repeats. Equal entries are not always repeated. The source made the active and inactive calls. How the calls were made is not given here.

System: Aerobactin synthetase IucA (Klebsiella pneumoniae hvKP1)
Test: IucA enzyme inhibition, primary screen, biochemical, Spectrum library (AID 1346200);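 further: 100% = wells without compound and 0% = wells lacking enzyme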
Details: malachite green pyrophosphate, A620, at 8 µM, active compounds read low

SMILES | activity remaining
CCOC(=O)c1c(C)cc(O)c(C=O)c1O | 97.7% (inactive)
COc1cc(NS(=O)(=O)c2ccc(N)cc2)nc(OC)n1 | 90.2% (inactive)
C[C@]12CCC(=O)C=C1CCC1C2C(=O)C[C@@]2(C)C1CC[C@]2(O)C(=O)CO (stereo not given in full) | 111% (inactive)
CC(C)(N=NC(C)(C)C(=N)N)C(=N)N | 105% (inactive)
CC1(C)CC2C1CC[C@]1(C)CCC3C(C(=O)O)CC(=O)O[C@@]32C1 (stereo not given in full) | 92.5% (inactive)
CC(=O)O[C@@H]1CC2C(C)(C)[C@@H](O)CC[C@]2(C)C2CC[C@@]3(C)[C@H](c4ccoc4)OC(=O)[C@H]4O[C@]43[C@@]21C (stereo not given in full) | 124% (inactive)
O=C1[C@H](CCC(O)c2ccc(F)cc2)[C@@H](c2ccc(O)cc2)N1c1ccc(F)cc1 (stereo not given in full) | 122% (inactive)
O=C(/C=C/c1ccccc1)O[C@H]1C[C@@H](O)[C@]2(O)C=CO[C@@H](O[C@@H]3O[C@H](CO)[C@@H](O)[C@H](O)[C@H]3O)[C@H]12 | 108% (inactive)
CC(C)C[C@@H](NC(=O)OCC1c2ccccc2-c2ccccc21)C(=O)O | 119% (inactive)
CC(=O)Nc1ccccc1 | 103% (inactive)
CNc1ccccc1C(=O)N1CCc2c([nH]c3ccccc23)C1=O | 106% (inactive)
CC(=O)N[C@@H](CC(C)C)C(=O)O | 93.2% (inactive)
NC(=O)c1ccccc1O | 88.1% (inactive)
CCN(CC)C(=O)N1CCN(C)CC1 | 118% (inactive)
CO/N=C(/C(=O)NC1C(=O)N2C(C(=O)O)=C(COC(N)=O)CSC12)c1ccco1 (stereo not given) | 92.5% (inactive)
CC1=C(C(=O)O)N2C(=O)[C@@H](NC(=O)C(N)c3ccccc3)[C@H]2SC1 (stereo not given in full) | 104% (inactive)
CC(=O)Oc1ccc2c(c1OC(C)=O)OCC1(O)Cc3c(cc(OC(C)=O)c(OC(C)=O)c3OC(C)=O)C21 (stereo not given) | 111% (inactive)
N.N.O=C(O)C1(C(=O)O)CCC1.[Pt] | 94.6% (inactive)
CC(C)CCCC(C)N (stereo not given) | 121% (inactive)
CC(C)=CCC1=C(O)c2ccccc2C(=O)C1=O | 119% (inactive)

SMILES | activity remaining
CC1=CCc2c(cc3oc(C)cc(=O)c3c2O)OC1 | 120% (inactive)
COc1cc(C(=O)O[C@H]2CC[C@@]3(C)[C@@H]4CC[C@H]5[C@]6(O)C[C@H](O)[C@@]7(O)[C@@H](CN8C[C@@H](C)CC[C@H]8[C@@]7(C)O)[C@]6(O)C[C@@]53OC24O)cc(OC)c1OC | 123% (inactive)
COc1cc(O)c(C(=O)/C=C/c2ccc(OC)c(O)c2)c(OC)c1 | 105% (inactive)
CCOC(=O)c1c(C)cc(O)cc1O | 119% (inactive)
C1CCN2C[C@@H]3C[C@H](CN4CCCC[C@@H]34)[C@H]2C1 | 106% (inactive) and 89.3% (inactive)
C[n+]1ccccc1/C=N/O | 117% (inactive)
CN[C@@H]1C(OC2[C@H](O[C@H]3[C@H](O)[C@@H](O)[C@H](N=C(N)N)[C@@H](O)[C@@H]3N=C(N)N)OC(C)[C@]2(O)CO)OC(CO)C(O)C1O (stereo not given in full) | 111% (inactive)
CC1=C2[C@](C)(C=CC1=O)C[C@H](O)[C@H]1[C@H](C)C(=O)O[C@]21C | 107% (inactive)
CC(=O)O[C@]1(C(C)=O)CCC2C3C[C@H](C)C4=CC(=O)CC[C@]4(C)C3CC[C@@]21C (stereo not given in full) | 95.7% (inactive)
OCc1ccccc1O[C@@H]1O[C@H](CO)[C@@H](O)[C@H](O)[C@H]1O | 101% (inactive)
O=C(Cc1cccs1)NC1C(=O)N2C(C(=O)[O-])=C(C[n+]3ccccc3)CSC12 (stereo not given) | 109% (inactive)
C=CCc1ccc(O)c(OC)c1 | 115% (inactive)
CC(=O)O[C@H]1C[C@@H](OC(C)=O)C(C)(C)C2C[C@@H](OC(C)=O)[C@@]3(C)C4=CC(=O)O[C@@H](c5ccoc5)[C@]4(C)CCC3[C@]21C (stereo not given in full) | 102% (inactive)
CC(=O)NCCCCCC(=O)O | 124% (inactive)
O=C(O)c1cn(-c2ccc(F)cc2)c2cc(N3CCNCC3)c(F)cc2c1=O | 118% (inactive)
CCOC(=O)[C@H](CCc1ccccc1)N[C@@H](C)C(=O)N1[C@H](C(=O)O)C[C@@H]2CCC[C@@H]21 | 103% (inactive)
COc1ccc(/C=C/C(=O)c2ccc(O)cc2O)cc1OC | 93.4% (inactive)
Cc1c(S(=O)(=O)O)oc2c1C(=O)C(=O)c1c-2ccc2c1CCCC2(C)C | 127% (inactive)
CC[C@H]1OC(=O)[C@H](C)[C@@H](O[C@H]2C[C@@](C)(OC)[C@@H](O)[C@H](C)O2)[C@H](C)[C@@H](O[C@@H]2O[C@H](C)C[C@H](N(C)C)[C@H]2O)[C@](C)(OC)C[C@@H](C)C(=O)[C@H](C)[C@@H](O)[C@]1(C)O | 119% (inactive)
O=c1cc(-c2ccc(O)cc2)oc2cc(O)ccc12 | 102% (inactive)
